TGFb SMAD3 inh: TGF-b pathway inhibition | Potency, µM (doses to about 46.1 µM), hits mostly inhibitors | 410,000 compounds, 1.2% hits | HepG2 CAGA-GFP TGF-b/SMAD3 reporter, GFP fluorescence, 18 h; TGF-beta stimulated, 500 pg/mL final; also: nearly all actives have a fitted effect of over 65% in size
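Per well, imaged GFP fluorescence of HEPG2 CAGA-GFP cells gives the signal; cells get compound, then TGF-beta (500 pg/mL final), 18 h at 37 degrees C; %Activity versus -TGF-beta and +DMSO controls.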
ATXN viability: reduces viability in counter-screen for ATXN expression inhibitors; S2 cells (HEK-293 line with an ATXN2-luciferase reporter) viability, CellTiter-Fluor protease fluorescence, 24 h; Potency, µM (series often up to 56.7 µM), most hits filed as cytotoxic; 400,000 compounds, 0.49% hits; AID 651635; also: nearly all actives have a fitted effect of over 40% in size
HepG2 tox-1: counter-screen for TGF-b inhibitors: cytotoxicity in HepG2 cells | HepG2 CAGA-GFP viability, ATP luminescence, 18 h | 410,000 compounds, 0.76% hits | AID 588856 | Potency, µM (top dose mostly 46.1 µM), usual class: cytotoxic
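CellTiter-Glo luminescence gave cytotoxicity after 18 hours at 37 degrees C. The cells were HepG2 CAGA-GFP in 1% FBS DMEM, stimulated with 500 pg/mL TGF-beta after compound addition. %Activity was normalised to no-cell wells (complete cell-killing) and DMSO (no toxicity), and curves were fitted and classified.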
LDHA inh: LDHA (human) enzyme inhibition | P00338 | purified LDHA, NADH/diaphorase-resazurin fluorescence; active compounds read low | activity change, % (values are at about 110 or 230 µM) | 480,000 compounds, 0.15% hits | AID 1347041; in the data active = activity change below about -30%; inconclusive = mostly about -25% to -30%
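Resorufin fluorescence (ex540/em590), read at 0 and 20 min after diaphorase/resazurin addition, reports the NADH left after a 5 min room-temperature reaction of 2 nM human LDH5 with 0.06 mM NADH and 0.2 mM pyruvate.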
IDH1 R132H inh: inhibitors of human mutant IDH1 R132H. IDH1-R132H enzyme, NADPH consumption, diaphorase/resazurin fluorescence. Potency, µM (highest dose often 76.6 µM), actives largely listed as inhibitors. 390,000 compounds, 0.093% hits; also: nearly all actives have a fitted effect of over 65% in size
Target sequence (O75874 whole entry R132H, stated change not applied): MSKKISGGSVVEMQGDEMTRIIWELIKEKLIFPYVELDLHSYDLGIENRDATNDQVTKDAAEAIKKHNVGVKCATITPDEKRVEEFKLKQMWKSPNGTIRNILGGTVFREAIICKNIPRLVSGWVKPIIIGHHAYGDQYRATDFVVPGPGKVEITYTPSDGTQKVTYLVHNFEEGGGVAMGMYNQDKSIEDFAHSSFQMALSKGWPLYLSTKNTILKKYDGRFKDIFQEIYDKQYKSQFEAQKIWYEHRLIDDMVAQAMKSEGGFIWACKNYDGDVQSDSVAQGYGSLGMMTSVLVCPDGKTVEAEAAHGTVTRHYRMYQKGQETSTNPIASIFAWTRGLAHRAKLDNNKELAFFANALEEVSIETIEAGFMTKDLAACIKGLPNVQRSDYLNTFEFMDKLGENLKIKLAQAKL
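IDH1-R132H (0.5 ug/mL dispensed) in pH 7.5 Tris buffer was preincubated 30 min with compound, then given a substrate mix of 0.016 mM NADPH and 2 mM alpha-KG for 80 min at room temperature; remaining NADPH was read by diaphorase/resazurin fluorescence.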
ATXN2 expr inh: ATXN2 expression inhibition; HEK-293 ATXN2-luciferase reporter, luminescence, 24 h; Potency, µM (series often up to 57 µM), actives largely listed as inhibitors; 360,000 compounds, 0.72% hits; also: nearly all actives have a fitted effect of over 55% in size
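ATXN2-luciferase reporter cells (luciferase flanked by upstream and downstream ATXN2 gene portions) were treated 24 h at 37 °C with compounds at up to 57 uM. SteadyGlo luminescence gave expression; GF-AFC fluorescence gave viability.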
TGFb confirm: TGF-b pathway inhibition, cherry-pick retest. shares compounds with TGFb SMAD3 inh. HepG2 CAGA-GFP TGF-b reporter, GFP fluorescence, 18 h; cells stimulated with TGF-beta, 500 pg/mL. Potency, µM (series often up to 46.1 µM), hits mostly inhibitors. 1,600 compounds, 63% hits. AID 720534; also: nearly all actives have a fitted effect of over 65% in size
HepG2 tox-2: HepG2 cytotoxicity, TGF-b inhibitor counterscreen | 1,600 compounds, 27% hits | Potency, µM (top dose mostly 46.1 µM), actives largely listed as inhibitors | AID 720535 | HepG2 CAGA-GFP viability, ATP luminescence, 18 h; cells stimulated with TGF-beta, 500 pg/mL | shares compounds with TGFb SMAD3 inh; also: nearly all actives have a fitted effect of over 70% in size
TGFb CCL64 inh: TGF-b inhibition, CCL64 orthogonal assay. shares compounds with TGFb SMAD3 inh. CCL64 CAGA-GFP reporter, TGF-b stimulated, GFP fluorescence, 18 h. Potency, µM (highest dose often 46.1 µM), hits mostly inhibitors. 1,600 compounds, 41% hits. AID 720536; also: nearly all actives have a fitted effect of over 65% in size
TGFb COP inh: validation of TGF-b inhibitors in HepG2 COP promoter reporter; shares compounds with TGFb SMAD3 inh; 1,600 compounds, 3% hits; Potency, µM (series often up to 46.1 µM), usual class: inhibitors; HepG2 COP-GFP TGF-b reporter, GFP fluorescence, 18 h; cells stimulated by added recombinant TGF-beta; also: nearly all actives have a fitted effect of over 70% in size
Hits are given with their value; i = inactive; ? = inconclusive; nt = no result given. Only some compounds are listed: those with a hit (about 2.2% of all), similar ones and a draw of the others. Unless noted, calls follow the shape of the dose curve; as a rule, active = well fitted curve in the direction sought with a large enough effect; inconclusive = small, poorly fitted or top-dose-only effect, or another doubt; inactive = no such curve, though single readings can be large; an effect the other way counts as inactive or inconclusive.

SMILES | TGFb SMAD3 inh | ATXN viability | HepG2 tox-1 | LDHA inh | IDH1 R132H inh | ATXN2 expr inh | TGFb confirm | HepG2 tox-2 | TGFb CCL64 inh | TGFb COP inh
COc1ccc(C(=O)/C(C#N)=N/Nc2ccccc2[N+](=O)[O-])cc1 | 1.12µM | ? | i | i | i | i | 10.3µM | ? | ? | i
O=C(N=Nc1c(O)[nH]c2ccc(Br)cc12)c1ccccc1-n1cccc1 | ? | nt | i | i | i | ? | 7.3µM | ? | 18µM | i
CC(C)(C)NC(=O)C[C@H]1C[C@H](C(=O)N2CCCCC2)[C@@]2(C)c3[nH]c4ccc(Cl)cc4c3CCN2C1=O | ? | ? | i | i | i | i | ? | i | i | i
O[C@@H]1[C@@H](O)C=C2CCN3Cc4cc5c(cc4[C@H]1C23)OCO5 (some centres not stated) | 3.5µM | ? | i | i | i | 3.5µM | 0.92µM | ? | 1.3µM | i
O=C(O)c1ccc(/C=C2\COc3ccccc3C2=O)cc1 | 14µM | i | i | i | i | i | 16µM | 16µM | i | i
CN(c1cccc(NC(=O)CN(c2cccc(Cl)c2)S(=O)(=O)c2ccccc2)c1)S(C)(=O)=O | ? | i | i | i | i | i | i | i | ? | i
CCOc1ccccc1C1C2=C(COC2=O)Nc2cc3c(cc21)OCO3 (configuration not stated) | 7.08µM | ? | i | i | i | i | 3.26µM | i | 1.84µM | i
CCCCCCOc1ccc(N2C(=O)CC(N(CCc3ccc(S(N)(=O)=O)cc3)C(C)=O)C2=O)cc1 (configuration not stated) | ? | i | i | i | i | i | ? | i | i | i
CC(C)(C)NCCOc1ccc2ccccc2c1 | i | i | i | i | i | nt | nt | nt | nt | nt
C(=C\c1ccccc1)/CN1CCN(C(CCc2ccccc2)c2nnnn2C2CCCC2)CC1 (configuration not stated) | 11.2µM | ? | i | i | nt | i | 20.6µM | ? | ? | i
CCC(Sc1nc2nccnc2c(=O)n1Cc1ccc(C)cc1)C(=O)NC1CCCCC1 (configuration not stated) | i | nt | i | i | i | nt | nt | nt | nt | nt
CC(NCC(O)COCCC12CC3CC(CC(C3)C1)C2)c1ccccc1 (configuration not stated) | 7.94µM | nt | 7.08µM | i | i | 31.6µM | ? | 20.6µM | ? | ?
CC(C)N(C(=O)[C@H]1C[C@H](CC(=O)NCc2cccc(C(F)(F)F)c2)C(=O)N2CCc3c([nH]c4ccc(Cl)cc34)[C@]12C)C(C)C | i | i | i | i | i | i | nt | nt | nt | nt
CCN1C(=O)[C@H]2[C@@H](c3ccc(C)cc3)N3C(=O)N(c4cccc(Br)c4)C(=O)[C@@]3(CC(C)C)[C@H]2C1=O | i | i | i | i | i | i | nt | nt | nt | nt
NC(=O)NC(=O)CCN1CCOC(c2ccc(F)cc2)C1 (configuration not stated) | nt | nt | nt | i | nt | nt | nt | nt | nt | nt
O=C(Nc1ccc(Cl)cc1)Nc1nnc(-c2ccncc2)s1 | ? | ? | i | i | i | ? | nt | nt | nt | nt
CCN(CC)C(=O)c1sc2c(c1C)c(=O)n(Cc1ccccc1)c(=O)n2Cc1cc(C)ccc1C | i | i | i | i | i | i | nt | nt | nt | nt
COc1cccc(CNC(=O)c2ccc(CS(=O)c3ccccc3Cl)o2)c1 (configuration not stated) | nt | nt | nt | i | nt | nt | nt | nt | nt | nt
Cc1ccc(C)c2c1sc(=NC(=O)CN1C(=O)CCC1=O)n2C | i | i | i | i | i | i | nt | nt | nt | nt
